From PubChem
TDP1 cell noCPT: qHTS for Inhibitors of human tyrosyl-DNA phosphodiesterase 1 (TDP1): qHTS in cells in absence of CPT. DT40 Tdp1-/- hTDP1 cells, no CPT, ATP luminescence, 48 h. Potency, µM (top dose mostly 46.2 µM), for the others: at the top dose activity change, negative = growth inhibition, most hits filed as inhibitors. 420,000 tested, 15% active; also: potency is read from the fitted curve at half-maximal effect; nearly all actives have a fitted effect of over 55% in size
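Growth kinetics read by CellTiter-Glo luminescence after ≥48 hr at 37 °C. Cells: DT40 Tdp1-/- stably carrying human TDP1, 400 per well, compound exposure in the absence of CPT (DMSO vehicle).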
IL-1B inflam inh: qHTS for Inhibitors of Inflammasome Signaling: IL-1-beta AlphaLISA Primary Screen | activity change, % at 57.5 µM | 360,000 tested, 4.7% active | THP-1 LPS/ATP IL-1B secretion, AlphaLISA, 16 h; active compounds read low; in the data active = activity change below about -50%; inconclusive = mostly about -30% to -49%
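THP-1 cells pretreated 1 hr with compounds (up to 57.5 uM final), then stimulated with LPS (250 ng/mL final) plus ATP (1.25 mM final); secreted IL-1B measured by AlphaLISA after 16 hr, decreased signal indicating inhibition.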
DT40 TDP1 CPT: qHTS for Inhibitors of human tyrosyl-DNA phosphodiesterase 1 (TDP1): qHTS in cells in presence of CPT. chicken DT40 Tdp1-/-;hTDP1 cells + 20 nM CPT, ATP luminescence, 48 h. Potency, µM (top dose mostly 46.2 µM), for the others: at the highest dose activity change, negative = growth inhibition, hits mostly inhibitors. 420,000 tested, 12% active; also: potency is read from the fitted curve at half-maximal effect; nearly all actives have a fitted effect of over 55% in size
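Chicken DT40 Tdp1-/- cells complemented with human TDP1, 400 cells/well, exposed to compounds plus 20 nM camptothecin for at least 48 h at 37 C; viability read as ATP content by CellTiter-Glo luminescence.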
HT1080NT lethal: qHTS for induction of synthetic lethality in tumor cells producing 2HG: qHTS for the HT-1080-NT fibrosarcoma cell line | HT-1080-NT fibrosarcoma viability, CellTiter-Glo ATP luminescence, 48 h | Potency, µM (titrated, usually from 46.1 µM), for inactives: top-dose activity, negative = less viability, actives largely listed as cytotoxic | 360,000 tested, 1.6% active;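 also: NT is the 2HG producing partner of a matched IDH1 knockdown line; potency is read from the fitted curve at half-maximal effect; 0% = DMSO-treated cells and -100% = media-only wells without cells; nearly all actives have a fitted effect of over 55% in size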
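A 48-hour cytotoxicity screen used HT-1080-NT cells plated 2 hours before compound delivery. ATP-based CellTiter-Glo luminescence measured viability, normalized to DMSO and no-cell controls.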
HT1080 IDH1KD tx: qHTS for induction of synthetic lethality in tumor cells producing 2HG: qHTS for the HT-1080-IDH1KD cell line. 360,000 tested, 2% active. Potency, µM (series often up to 46.1 µM), for the others: at the top dose activity, negative = toxicity, usual class: cytotoxic. AID 686971, 2013. HT-1080 IDH1 knockdown viability, ATP luminescence, 48 h;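 also: potency is read from the fitted curve at half-maximal effect; 0% = DMSO wells and -100% = cell-free medium wells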
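Knockdown cells (IDH1KD HT-1080) received compounds 2 h after plating at 750 cells/well and were kept 48 h at 37 °C in 5% FBS RPMI. A CellTiter-Glo luminescence read gave % activity for curve fitting.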
Starred values were filed as active, the others as inactive; ? = inconclusive; . = not tested or not shown; [ ] = remark or other dose. Sampled rows, rich in hits. Any-hit rate of the full collection: about 19%. Unless noted, calls follow the shape of the dose curve; as a rule, active = well fitted curve in the direction sought with a large enough effect; inconclusive = small, poorly fitted or top-dose-only effect, or another doubt; inactive = no such curve, though single readings can be large; an effect the other way counts as inactive or inconclusive. Unless noted, % is scaled to controls: 0 for no effect and ±100 for the full control effect.

SMILES	TDP1 cell noCPT	IL-1B inflam inh	DT40 TDP1 CPT	HT1080NT lethal	HT1080 IDH1KD tx
O=C(Nc1ccccc1)C1=C[C@H](C2CCCCC2)C[C@H](OCc2ccc(CO)cc2)O1	?	-51*	?	-15%	-17%
COc1ccc(NC(=O)c2c(NC(=O)Cc3ccccc3)sc3c2CCCC3)cc1	-21%	.	-10%	.	.
CN(C)C(CNC(=O)c1ccc(Cl)c(S(=O)(=O)N2CCCCCC2)c1)c1ccccc1 (stereo not drawn)	?	-59*	?	-14%	-13%
CC(C(=O)NC1C(=O)N2C(C(=O)O)=C(CSc3nnnn3C)CSC12)n1cc(Cl)cn1 (stereo not drawn)	-12%	3	1%	13%	21%
Cc1cc(C)cc(NC(=O)COC(=O)Cn2cnc3c2c(=O)n(C)c(=O)n3C)c1	3%	7	-7%	-1%	-2%
CC(C)CCNC(=O)Cn1cc(S(=O)(=O)Cc2ccc(F)cc2)c2ccccc21	?	.	26µM*	.	.
COc1ccc(CN2C(=O)C(CC(=O)NC3CCCCC3)CC(C(=O)N(C)C)=C2C)cc1 (stereo not drawn)	-20%	9	?	-1%	-4%
Cc1nn(-c2ccccc2)c(Cl)c1/C=N/NC(=O)c1cccc(S(=O)(=O)N2CCCC2)c1	10µM*	22	-28%	2%	0%
CCOC(=O)N1CCN(C(=O)C[C@@H]2C[C@@]3(C(=O)OC)CCCCC=C3N(CCc3ccc(OC)c(OC)c3)C2=O)CC1	?	-9	?	7%	16%
CCCCN(Cc1ccccc1)S(=O)(=O)c1ccc2c(c1)CC(C)N2C(=O)CC (stereo not drawn)	?	.	23µM*	.	.
N#CCc1c(C#N)c(N)nc(N2CCN(Cc3ccc4c(c3)OCO4)CC2)c1C#N	12µM*	-28	?	-3%	-18%
CCOC(=O)C1CCN(Cc2cc(C(C)C)c(O)c(C(C)C)c2)CC1	9.2µM*	-12	9.2µM*	0%	-9%
CC(=O)N1c2ccc(S(=O)(=O)NCC3CCC(C(=O)NCc4ccc(C)cc4)CC3)cc2CC1C (stereo not drawn)	15µM*	1	21µM*	?	1%
COc1cc(-c2nnc(-c3ccncc3)o2)ccc1OCc1ccccc1	9.2µM*	0	?	3%	-1%
C=C(C)C1Cc2c(C)nn(-c3cccc4ccccc34)c2C1 (stereo not drawn)	?	32	21µM*	?	?
CCc1ccc2[nH]c(=O)c(CN(CCCN3CCOCC3)C(=O)Nc3ccccc3)cc2c1	21µM*	0	23µM*	?	?
COc1ccccc1CN(C)C(=O)CN1CCN(C(=O)c2cccs2)CC1	?	4	?	-3%	-3%
Cc1ccc(NS(=O)(=O)c2cccc3nsnc23)cc1[N+](=O)[O-]	24%	11	4%	-1%	-1%
COc1ccccc1NC(=S)NN=C(C)c1ccccn1	0.15µM*	35	0.013µM*	-15%	?
CCOC(=O)c1ccc(Nc2nc(C(=O)OCC)nc3ccccc23)cc1	2.6µM*	-2	5.8µM*	-23%	?
CC(C)CC1NC(=O)N(CC(=O)N(C)C2CCCCC2)C1=O (stereo not drawn)	6%	15	-5%	2%[9.24 µM]	26%
CCCCOc1c(Cl)cc(CNC(C)(C)CO)cc1OCC	-24%	-10	?	?	?
Cc1csc(NC(=O)C2(C)CCN2C(=O)C(C)C)c1C#N (stereo not drawn)	8.2µM*	50	8.2µM*	1%	1%
O=C(Nc1ccccc1OCc1cc(=O)n2ccccc2n1)Nc1ccccc1C(F)(F)F	-9%	.	5%	.	.
O=C(CSc1nccc(=O)[nH]1)NC1CCCCCCC1	12%	11	-4%	8%	0%
SMILES	TDP1 cell noCPT	IL-1B inflam inh	DT40 TDP1 CPT	HT1080NT lethal	HT1080 IDH1KD tx
Cc1ccc2[nH]c3c(c2c1)CN(C(C)C)CC3	?	-7	?	-6%	-1%
CC(=O)Nc1ccc(S(=O)(=O)Nc2cc(C)cn(Cc3ccccc3)c2=O)cc1	7.3µM*	-2	?	-6%	-2%
CCOC(=O)Cn1c(-c2cccnc2)nc(-c2ccccc2)c1-c1ccccc1	23µM*	-13	?	-11%	-9%
COc1ccc(CCNC(=O)COC(=O)CCC(=O)c2ccc(F)cc2)cc1OC	-1%	8	0%	-5%	-1%
NC(c1csc(Nc2ccc(C(=O)c3ccccc3)cc2)n1)C1CCCCC1 (stereo not drawn)	?	?	?	?	15µM*
N#CC1=C(SCc2ccccc2)NC(=O)CC1c1ccc(O)cc1 (stereo not drawn)	?	-3	-13%	4%	8%
CCOc1cccc(N(C(=O)Cc2cccs2)C(C(=O)NC2CCCCC2)c2cccn2C)c1 (stereo not drawn)	16µM*	-1	16µM*	-19%	?
Cc1cc2nnc(SCC(=O)Nc3cccc(S(=O)(=O)N4CCOCC4)c3)n2c2ccccc12	?	-24	-15%	9%	1%
CCc1nc2ccc(C(=O)Nc3cc(-c4ccccc4)ccc3OC)cn2c1N(CCN(C)C)CC1CC1	15µM*	?	21µM*	?	18µM*
Cc1cc(S(=O)(=O)Nc2ccc(C(=O)NCC(c3ccco3)N3CCCCC3)cc2)ccc1F (stereo not drawn)	-24%	-12	-9%	0%	1%
CC(c1ccccc1)C1CC(=O)N(Cc2ccco2)C1=O (stereo not drawn)	21µM*	24	?	6%	12%
CSc1nc2sc3c(c2c(=O)[nH]1)CC(C)(C)OC3	-14%	20	?	0%	-2%
COc1ccccc1C(=O)N/C(=C/c1cccc([N+](=O)[O-])c1)C(=O)Nc1cccc(C(=O)O)c1	?	-8	21µM*	23%	16%
CN1CCN(c2ccc(C(F)(F)F)cc2NC(=O)Nc2ccccc2)CC1	?	-84*	?	?	-27%
O=C(Cc1ccc(Br)cc1)NC1CCSC1=O (stereo not drawn)	1%	-8	3%	3%	0%
c1ccc(-c2ccc(-c3csc4ncnc(Sc5nnnn5-c5ccccc5)c34)cc2)cc1	6.3µM*	.	7.1µM*	.	.
Cc1ccc(-n2ncc(C(=O)NCCCN3CCCCC3)c2C2CCN(C(=O)OC(C)(C)C)CC2)cc1	-29%	.	?	.	.
CCN(CC)S(=O)(=O)c1ccc(Cl)c(C(=O)NCC2CCCO2)c1 (stereo not drawn)	-1%	10	16%	-2%	0%
COc1ccc(C(=O)CSC#N)cc1OC	2.9µM*	?	3.3µM*	?	21µM*
CC1=CC(C)(C)NC(=S)N1c1ccccc1C	26µM*	23	?	1%	-1%
CC1CCc2cc(F)ccc2N1S(=O)(=O)c1ccc(F)cc1 (stereo not drawn)	?	-9	-3%	0%	2%
CC1CCN(c2ccc3nnc(CCC(=O)N4CCN(c5ccc(F)cc5)CC4)n3n2)CC1	?	-22	?	-4%	-19%
